Sampled rows, rich in hits. Any-hit rate of the full collection: about 6.1%.
D1 agonist: human D1 receptor agonism; HEK293 T-REx D1 cells, calcium flux, agonist mode; activation, % at 2 µM; P21728; hit rate 1% among 360,000; in the data active = activation above about 30%; also: 0% is about no effect
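Agonism was scored from calcium flux recorded over 180 s (1 read/s) after pintool compound addition, following a 10-cycle baseline. Cells were inducible force-coupled HEK293 TREx D1, plated overnight at 30 C and loaded with no-wash calcium dye.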
D1 potentiator: human D1 dopamine receptor positive modulation; HEK293 TREx D1 cells, calcium flux, dopamine EC20 potentiation; P21728; potentiation, % at 10 µM; AID 504651; hit rate 0.036% among 360,000; in the data active = potentiation above about 30%; also: 0% is about no effect
D3 ag: activates the human D3 dopamine receptor | AID 652048 | hit rate 0.58% among 410,000 | P35462 | max activation, % | D3R DiscoveRx beta-arrestin cells, luminescence, 90 min; in the data active = max activation above about 30%; also: 0% is about no effect
Target sequence (P35462 whole entry, looked up): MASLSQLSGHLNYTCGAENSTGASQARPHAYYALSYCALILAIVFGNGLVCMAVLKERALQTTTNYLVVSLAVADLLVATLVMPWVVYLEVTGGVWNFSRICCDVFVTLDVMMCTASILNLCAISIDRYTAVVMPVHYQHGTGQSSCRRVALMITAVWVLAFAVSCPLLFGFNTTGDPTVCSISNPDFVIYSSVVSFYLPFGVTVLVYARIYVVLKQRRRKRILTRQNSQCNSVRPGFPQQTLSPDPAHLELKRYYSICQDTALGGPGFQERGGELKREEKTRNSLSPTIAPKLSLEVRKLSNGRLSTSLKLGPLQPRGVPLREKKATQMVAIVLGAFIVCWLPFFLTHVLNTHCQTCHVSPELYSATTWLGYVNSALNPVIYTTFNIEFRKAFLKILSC
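Cells at 1500/well, incubated overnight, then treated with pinned compounds (dopamine as control) for 90 min at 37 degrees C. DiscoveRx reagent added for 30 - 60 minutes at room temperature; luminescence read.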
D1 antag: blocks dopamine activation of the human D1 receptor; AID 504652; HEK293 TREx D1 cells, calcium flux, dopamine EC80; stronger effect = lower value; hit rate 3.2% among 360,000; activity change, negative = inhibition, % at 10 µM; P21728; in the data active = activity change below about -30%; also: % is scaled to controls: 0 for no effect and ±100 for the full control effect
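Tetracycline-induced HEK293 Trex D1 cells, force-coupled to calcium, dye-loaded; compounds added and read 180 s, then EC80 dopamine added and calcium flux tracked kinetically another 180 s.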
DRD3 antagonist: D3 dopamine receptor (human) antagonism | hit rate 2.5% among 360,000 | max response, negative = inhibition, % | AID 652054 | P35462 | D3R cells, DiscoveRx beta-arrestin luminescence, antagonist mode; stronger effect = lower value; in the data active = max response below about -50%; inconclusive = no clear call, values can overlap the other calls; also: % is scaled to controls: 0 for no effect and ±100 for the full control effect
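Cells expressing the human receptor were seeded at 1500 cells/well, incubated overnight at 37 degrees C in 5% CO2, then exposed to library compounds with dopamine controls for 90 minutes at 37 degrees C before luminescent detection.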
* = called active by the depositor; ? = inconclusive; nt = no result given; ! = not confirmed by another sample.

SMILES	D1 agonist	D1 potentiator	D3 ag	D1 antag	DRD3 antagonist
O=C(CCCCCNC(=O)N1CCn2c1nc1ccccc12)N[C@@H](Cc1ccccc1)C(=O)O	1	6	30*	4	-17
NNC(=O)CN1C(c2ccc(Cl)cc2)=Nc2ccc(Br)cc2C1c1ccccc1 (centres undefined)	3	-2	-9	6	-59*
COC(=O)Sc1nc(N2CCOCC2)c2c(c1C#N)CC(C)(C)OC2	1	1	-1	5	-57*
Cc1ccc(/C=C2/C(=O)N=C(N)N2C)s1	1	2	3	12	-19
Cc1c(-n2cc(C(=O)c3ccccc3O)cc(C#N)c2=O)c(=O)n(-c2ccccc2)n1C	36*	-12	2	-6	16
COC(=O)c1sccc1NC(=O)c1cc(C)on1	2	-3	-10	-14	-53*
CC(C)OC(=O)c1cccc(C(=O)Oc2ccccc2)n1	1	-2	2	5	-59*
CCC(C)NC(=O)Cn1nc(C(F)(F)F)c2c1CCCC2 (centres undefined)	-1	-9	2	-38*	1
CCOc1ccc(-c2nnc3ccc(SC(C)C)nn23)cc1	2	-3	3	-42*	0
CC(C)C[C@@H](CNCC(=O)[C@H](Cc1c[nH]c2ccccc12)NC(=O)c1[nH]cnc1C(=O)N[C@H](CN)CC(C)C)NC(=O)c1nc[nH]c1C(=O)N[C@@H](CC(=O)O)C(=O)O	nt	nt	-34	nt	?
Cc1ccc(NC(=O)CCN2CCC(C)CC2)cc1	3	1	-22	11	-62*
Cn1c(=O)oc2cc(S(=O)(=O)N3CCC(C(=O)Nc4ccc(F)c(Cl)c4)CC3)ccc21	4	-5	-10	-52*	nt
CCCCN(C(=O)CSc1ncnc2sccc12)c1c(N)n(Cc2ccccc2)c(=O)[nH]c1=O	nt	nt	-3	nt	-10
Cc1ccc(OCCN2CCC2(C)C(=O)NCc2ccc(C(F)(F)F)cc2)cc1 (centres undefined)	nt	nt	12	nt	31
CCN(CC)S(=O)(=O)c1ccc(C(=O)NCCSc2c(-c3ccc(OC)cc3)[nH]c3ccccc23)cc1	5	-1	-7	0	nt
c1ccc(CNc2nc(-c3ccccn3)nc3ccccc23)cc1	3	14	-15	32	-74*
c1ccc(-c2nnc(CN3CCN(c4ccccn4)CC3)o2)cc1	2	-1	98*	-4	nt
COc1ccccc1C(=O)N1CCC(C(=O)c2ccc(F)cc2)CC1	1	-4	-33	-32*	-70*
COc1ccccc1NC(=O)CCNS(=O)(=O)c1ccc2c(c1)CCN2C(=O)C1CC1	4	-4	5	-8	nt
CCCCC(=O)N(C)c1c(C)nc2ccc(C(=O)NCc3ccccc3OC)cn12	nt	nt	9	nt	4
O=C(O)c1ccccc1-c1ccc(C(F)(F)F)cc1	nt	nt	-18	nt	nt
O=C(C1CCN(S(=O)(=O)Cc2ccccc2)CC1)N1CCN(c2ccccc2)CC1	-2	1	3	-61*	nt
CC(C)C[C@H]1CNC(=S)N1CC1CCN(CCCC2CCCC2)CC1	nt	nt	-44	nt	-63*
Cc1ccc2occ(CC(=O)Nc3ccc(S(=O)(=O)N4CCC(C)CC4)cc3)c2c1	4	5	8	1	nt
COc1cc2cc(CN(CCN3CCCC3)C(=O)Nc3ccc(F)cc3)c(=O)[nH]c2cc1OC	1	-3	-13	2	7
SMILES	D1 agonist	D1 potentiator	D3 ag	D1 antag	DRD3 antagonist
Cc1ccc(S(=O)(=O)N2CC3C(=O)C[C@@H](c4ccccc4)N(S(=O)(=O)c4ccccc4Cl)C3CC2c2ccccc2)cc1 (some centres undefined)	nt	nt	0	nt	8
COc1cccc(OCC(O)CN2CCN(c3ccc(F)cc3)CC2)c1 (centres undefined)	10	-11	-7	6	?
CC1CCN(C(=O)COC(=O)c2ccc(Cl)nc2)CC1	nt	nt	5	nt	-3
Cc1c(CNC2CCCCC2)c(C(=O)O)c(C)n1Cc1ccccc1F	-1	0	-16	-3	nt
COc1ccc(C(=O)N2CCN(CCNC(=O)C(=O)Nc3ccc(Br)cc3)CC2)cc1	3	-5	-21	-24	7
COCCN(CC(=O)NCC1CCCO1)C(=O)CCC(=O)Nc1ccccn1 (centres undefined)	0	0	-2	6	-11
CC(C)(C)C1CCc2c(sc(NC(=O)CCC(=O)O)c2C(=O)Nc2ccccc2C(F)(F)F)C1 (centres undefined)	-2	0	1	-6	nt
O=C(NNC(=O)C1CCN(S(=O)(=O)c2ccc(Cl)cc2)CC1)c1ccccc1O	1	-19	8	-27	9
Cc1noc(C)c1COc1ccccc1C(=O)NCCc1ccc(Cl)cc1	5	-3	7	0	10
Cn1[nH]c(C(F)(F)F)c(C=Nc2ccc(Cl)cc2)c1=O	1	7	-4	0	-63*
CC(=O)N1N=C(c2cccc([N+](=O)[O-])c2)OC1c1ccccc1Cl (centres undefined)	3	-1	-3	7	-60*
COc1ccc(CCNC(=O)CC(c2ccccc2)c2cc(C)ccc2O)cc1OC (centres undefined)	2	-2	4	-1	57
Cc1ccc(CNC(=O)CCSCc2cccc(F)c2)cc1	3	-10	2	-14	4
O=C(NCCC1=CCCCC1)C(=O)NCC(c1ccco1)N1CCN(c2ccc(F)cc2)CC1 (centres undefined)	0	1	-6	5	-66*
CC(NCC1COc2ccccc2O1)C1COc2ccccc2O1 (centres undefined)	1	0	-23	-2	-63*
CCCCC1(C)NC(=O)N(CC(=O)N2CCc3ccccc32)C1=O (centres undefined)	nt	nt	6	nt	8
Nc1ccc2nc(-c3ccccc3)c(-c3ccccc3)nc2c1	61*	9	2	0	-6
O=C(Nc1ccc(Cc2ccncc2)cc1)c1cccs1	13	-8	31*	2	-19
O=C(CN1CCN(c2ccccn2)CC1)Nc1ccc(Cl)c(C(F)(F)F)c1	4	0	3	8	-66*
Cc1cccc(N2CCN(C(=O)CC(NC(=O)c3ccccc3)c3ccccc3)CC2C)c1 (centres undefined)	1	-4	5	-13	-17
O=[N+]([O-])c1ccc(S(=O)(=O)NN=C2CCCCC2)cc1	nt	nt	-13	nt	-52*
CCCc1nnc(SCCSc2nnc(CCC)n2N)n1N	12	-1	5	-32*	16
O=C(O)COc1ccc(C(=O)c2ccccc2)cc1	6	-2	4	-30*	-1
COc1ccccc1CNC(=O)CCCc1nnc2n(CC(C)C)c(=O)c3sccc3n12	2	2	-9	14	nt
CC(=O)c1c(C)[nH]c(C(=O)NCCc2c[nH]c3ccccc23)c1C	24	nt	-7	-6	-11
Cn1c(=O)c(NCCc2ccccc2)c2c3c(cccc31)C(=O)c1ccccc1-2	394*	-5	7	-78*	10

High-throughput results (PubChem)
